# Results from paper doi:10.1101/2025.02.07.636106.
# Target: EEA1 (UniProt Q15075)
# Experiment: cross-linking mass spectrometry
# Conditions: DMTMM
# EEA1, sequence (Q15075 whole entry): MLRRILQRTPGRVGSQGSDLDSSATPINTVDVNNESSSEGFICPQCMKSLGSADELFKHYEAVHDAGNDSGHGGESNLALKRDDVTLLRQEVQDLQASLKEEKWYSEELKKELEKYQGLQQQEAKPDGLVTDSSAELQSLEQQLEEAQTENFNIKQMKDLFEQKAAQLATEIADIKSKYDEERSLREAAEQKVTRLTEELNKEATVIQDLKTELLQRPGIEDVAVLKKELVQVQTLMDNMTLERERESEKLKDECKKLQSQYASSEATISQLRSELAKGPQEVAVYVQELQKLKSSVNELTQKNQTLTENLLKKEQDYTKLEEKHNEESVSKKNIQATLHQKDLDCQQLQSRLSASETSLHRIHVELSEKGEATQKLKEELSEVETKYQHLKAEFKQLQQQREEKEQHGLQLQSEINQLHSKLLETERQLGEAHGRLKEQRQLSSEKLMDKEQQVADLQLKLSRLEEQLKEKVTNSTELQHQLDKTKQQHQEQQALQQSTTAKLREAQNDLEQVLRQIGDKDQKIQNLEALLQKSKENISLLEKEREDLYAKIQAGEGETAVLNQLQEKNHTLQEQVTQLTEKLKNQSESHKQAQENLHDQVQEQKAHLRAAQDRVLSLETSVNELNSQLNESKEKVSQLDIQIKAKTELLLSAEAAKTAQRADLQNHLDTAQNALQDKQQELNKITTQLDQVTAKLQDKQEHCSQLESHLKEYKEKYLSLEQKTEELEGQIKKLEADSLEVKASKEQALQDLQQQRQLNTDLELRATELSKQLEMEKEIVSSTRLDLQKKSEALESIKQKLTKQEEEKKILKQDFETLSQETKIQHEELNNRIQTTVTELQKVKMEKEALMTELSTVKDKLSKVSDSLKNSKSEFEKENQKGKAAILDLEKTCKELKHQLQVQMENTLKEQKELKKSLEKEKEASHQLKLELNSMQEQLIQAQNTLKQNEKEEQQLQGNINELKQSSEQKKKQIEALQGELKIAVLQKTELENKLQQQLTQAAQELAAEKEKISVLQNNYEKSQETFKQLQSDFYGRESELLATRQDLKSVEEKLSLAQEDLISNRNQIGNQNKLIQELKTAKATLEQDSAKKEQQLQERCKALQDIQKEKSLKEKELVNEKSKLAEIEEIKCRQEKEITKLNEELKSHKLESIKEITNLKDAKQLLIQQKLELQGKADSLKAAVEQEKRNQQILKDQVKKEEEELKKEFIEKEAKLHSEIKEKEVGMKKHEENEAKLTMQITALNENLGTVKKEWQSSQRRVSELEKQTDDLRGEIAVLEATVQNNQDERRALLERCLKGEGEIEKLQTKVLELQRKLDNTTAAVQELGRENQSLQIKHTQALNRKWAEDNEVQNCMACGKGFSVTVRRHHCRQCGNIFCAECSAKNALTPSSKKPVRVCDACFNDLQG
# TPM4, P67936, sequence (P67936 whole entry): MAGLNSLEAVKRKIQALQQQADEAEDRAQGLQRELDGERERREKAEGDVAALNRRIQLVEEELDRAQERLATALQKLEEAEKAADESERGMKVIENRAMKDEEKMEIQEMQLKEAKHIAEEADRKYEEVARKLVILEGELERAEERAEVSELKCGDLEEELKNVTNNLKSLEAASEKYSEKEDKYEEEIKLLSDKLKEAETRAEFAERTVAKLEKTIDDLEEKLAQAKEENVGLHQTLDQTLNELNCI
# ACADL, P28330, sequence (P28330 whole entry): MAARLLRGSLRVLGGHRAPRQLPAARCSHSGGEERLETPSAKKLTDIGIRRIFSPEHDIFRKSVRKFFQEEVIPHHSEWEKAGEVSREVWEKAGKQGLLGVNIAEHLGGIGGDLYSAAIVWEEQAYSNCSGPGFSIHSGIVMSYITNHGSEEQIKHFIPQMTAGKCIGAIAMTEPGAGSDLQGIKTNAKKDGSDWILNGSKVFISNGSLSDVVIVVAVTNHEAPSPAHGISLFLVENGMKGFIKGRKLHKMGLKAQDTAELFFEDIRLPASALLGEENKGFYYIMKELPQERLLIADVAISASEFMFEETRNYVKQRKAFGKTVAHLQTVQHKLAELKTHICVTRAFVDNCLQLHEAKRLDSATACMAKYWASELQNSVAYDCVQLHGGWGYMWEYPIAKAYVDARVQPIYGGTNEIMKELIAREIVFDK
# ZNF638, Q14966, sequence (Q14966 whole entry): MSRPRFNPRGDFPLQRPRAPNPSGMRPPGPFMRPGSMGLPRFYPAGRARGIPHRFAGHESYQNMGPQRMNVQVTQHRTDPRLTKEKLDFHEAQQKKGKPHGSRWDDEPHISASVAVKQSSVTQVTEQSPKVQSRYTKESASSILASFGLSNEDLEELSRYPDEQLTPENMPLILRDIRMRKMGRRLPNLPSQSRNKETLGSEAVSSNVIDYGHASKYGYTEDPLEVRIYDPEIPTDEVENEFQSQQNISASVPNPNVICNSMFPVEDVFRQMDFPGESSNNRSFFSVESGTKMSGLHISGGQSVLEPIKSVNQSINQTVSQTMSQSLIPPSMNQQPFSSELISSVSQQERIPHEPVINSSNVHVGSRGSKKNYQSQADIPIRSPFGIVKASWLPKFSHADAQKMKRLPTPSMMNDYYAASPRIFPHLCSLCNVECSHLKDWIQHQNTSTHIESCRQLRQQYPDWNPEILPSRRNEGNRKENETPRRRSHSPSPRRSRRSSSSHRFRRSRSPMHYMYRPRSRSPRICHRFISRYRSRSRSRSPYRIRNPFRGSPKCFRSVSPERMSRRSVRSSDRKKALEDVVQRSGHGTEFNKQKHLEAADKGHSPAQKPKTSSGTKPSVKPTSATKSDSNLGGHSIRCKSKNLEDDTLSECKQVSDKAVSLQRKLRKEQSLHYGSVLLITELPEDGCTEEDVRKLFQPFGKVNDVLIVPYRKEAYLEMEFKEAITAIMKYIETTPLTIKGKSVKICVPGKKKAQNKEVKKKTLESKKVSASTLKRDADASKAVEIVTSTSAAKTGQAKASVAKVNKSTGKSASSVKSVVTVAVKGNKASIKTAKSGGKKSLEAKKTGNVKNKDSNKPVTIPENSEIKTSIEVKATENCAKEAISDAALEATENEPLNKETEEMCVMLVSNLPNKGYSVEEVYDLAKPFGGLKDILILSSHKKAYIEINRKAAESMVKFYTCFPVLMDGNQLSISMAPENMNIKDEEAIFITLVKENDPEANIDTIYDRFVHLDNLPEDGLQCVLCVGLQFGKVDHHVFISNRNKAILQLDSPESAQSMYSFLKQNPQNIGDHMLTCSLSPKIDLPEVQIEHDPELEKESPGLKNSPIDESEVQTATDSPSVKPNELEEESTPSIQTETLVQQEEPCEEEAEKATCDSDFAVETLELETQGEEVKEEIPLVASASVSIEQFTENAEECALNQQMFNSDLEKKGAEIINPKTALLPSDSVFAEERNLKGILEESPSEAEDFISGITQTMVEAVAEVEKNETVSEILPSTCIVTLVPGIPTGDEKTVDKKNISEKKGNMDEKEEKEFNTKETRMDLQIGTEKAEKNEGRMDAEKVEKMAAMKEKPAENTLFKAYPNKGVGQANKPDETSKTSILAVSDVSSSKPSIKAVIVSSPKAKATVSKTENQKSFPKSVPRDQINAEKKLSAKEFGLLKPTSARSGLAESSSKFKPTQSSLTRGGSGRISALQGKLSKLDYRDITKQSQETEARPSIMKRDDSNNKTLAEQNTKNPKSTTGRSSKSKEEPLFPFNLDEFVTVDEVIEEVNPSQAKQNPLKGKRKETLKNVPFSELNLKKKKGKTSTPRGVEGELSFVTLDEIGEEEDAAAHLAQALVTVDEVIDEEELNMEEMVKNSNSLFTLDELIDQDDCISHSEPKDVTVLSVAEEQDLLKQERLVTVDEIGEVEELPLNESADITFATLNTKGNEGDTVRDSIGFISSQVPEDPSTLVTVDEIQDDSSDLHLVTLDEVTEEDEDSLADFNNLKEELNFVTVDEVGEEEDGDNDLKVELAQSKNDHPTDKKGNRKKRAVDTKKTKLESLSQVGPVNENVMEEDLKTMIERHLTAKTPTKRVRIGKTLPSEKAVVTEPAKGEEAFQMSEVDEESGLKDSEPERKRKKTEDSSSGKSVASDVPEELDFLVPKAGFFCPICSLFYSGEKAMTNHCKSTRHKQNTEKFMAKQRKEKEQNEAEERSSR
# RAB9A, P51151, sequence (P51151 whole entry): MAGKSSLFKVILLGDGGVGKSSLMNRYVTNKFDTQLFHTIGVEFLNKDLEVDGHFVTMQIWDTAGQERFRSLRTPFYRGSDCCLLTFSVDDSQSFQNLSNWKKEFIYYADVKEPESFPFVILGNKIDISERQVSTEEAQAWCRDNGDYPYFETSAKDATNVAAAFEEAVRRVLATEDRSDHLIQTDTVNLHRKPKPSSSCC
row,Substance,cross-linked residues
1,"ZNF638, Q14966",K951 - E91
2,"DMD, P11532",E2453 - K227
3,"NEB, P20929",K8264 - E1248
4,"ACADL, P28330",K92 - D1321

# Same assay, conditions: DSSO
row,Substance,cross-linked residues
1,"ROCK2, O75116",K780 - K303
2,"RAB9A, P51151",K4 - K1340
3,"TPM4, P67936",K215 - K370
4,"DST, Q03001",K3770 - K995
